Compounds without any hit were thinned out: in the full panel of roughly 83,000, 20% have a hit.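 Results are percent growth after 48 hours of single-concentration exposure. 100 means growth as in untreated cells, lower positive values show inhibition; negative values down to -100 show cell death.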 Values without a mark were called inactive. The source made the active and inactive calls. How the source made its calls: active means growth percent below 10; inactive means the rest.
Tests used:
Experiment in all cases: NCI-60 one-dose screen, 48 h (100 = growth as untreated, 0 = no growth, -100 = all killed)
Details in all cases: 10 µM unless noted
RPMI-8226 leukemia = system: RPMI-8226 leukemia
OVCAR-8 ovarian = system: OVCAR-8 ovarian
SK-OV-3 ovarian = system: SK-OV-3 ovarian
IGROV1 ovarian = system: IGROV1 ovarian
OVCAR-3 ovarian = system: OVCAR-3 ovarian
NCI/ADR-RES ovarian = system: NCI/ADR-RES ovarian
T-47D breast = system: T-47D breast
BT-549 breast = system: BT-549 breast
MDA-MB-435 melanoma = system: MDA-MB-435 melanoma
SW-620 colon = system: SW-620 colon
MCF7 breast = system: MCF7 breast
HCT-116 colon = system: HCT-116 colon
HCC-2998 colon = system: HCC-2998 colon
KM12 colon = system: KM12 colon
OVCAR-5 ovarian = system: OVCAR-5 ovarian
HS 578T breast = system: HS 578T breast
OVCAR-4 ovarian = system: OVCAR-4 ovarian

Compound	growth (RPMI-8226 leukemia)	growth (OVCAR-8 ovarian)	growth (SK-OV-3 ovarian)	growth (IGROV1 ovarian)	growth (OVCAR-3 ovarian)	growth (NCI/ADR-RES ovarian)	growth (T-47D breast)	growth (BT-549 breast)	growth (MDA-MB-435 melanoma)	growth (SW-620 colon)	growth (MCF7 breast)	growth (HCT-116 colon)	growth (HCC-2998 colon)	growth (KM12 colon)	growth (OVCAR-5 ovarian)	growth (HS 578T breast)	growth (OVCAR-4 ovarian)
COc1ccc(-c2cc(-c3ccc(Nc4nc(Nc5ccccc5)nc(Nc5ccc(Cl)cc5)n4)cc3)nc(N)n2)cc1	50.5%	79%	119%	39.2%	52.6%	69.3%	35.5%	82.1%	66.6%	80%	22.6%	38.1%	-7.72% (active)	39.9%	–	–	–
CC(C)(C)Nc1c(-c2c3ccccc3cc3ccccc23)nc2ccccn12	55%	67.2%	59.6%	64.2%	72.3%	82.9%	–	92.1%	90.1%	67.3%	74.2%	46.2%	86%	61.4%	78.5%	72%	–
COc1ccc(/C=C(\C#N)n2nnc3cc(F)c(F)cc32)c(OC)c1OC	41.6%	67.6%	88.6%	68.8%	58.2%	72.7%	–	70.9%	45.7%	62%	27.2%	52.9%	114%	67.8%	98%	66.2%	–
CCOC(=O)C(=CNc1ccccc1[N+](=O)[O-])C(=O)OCC	–	101%	110%	107%	105%	101%	90%	103%	111%	99.5%	92.9%	100%	96.1%	106%	96.4%	98.6%	110%
CN(C)c1cnccn1	65.2%	–	90.9%	91.1%	104%	88.6%	75.9%	73%	100%	88.7%	87.3%	97.3%	112%	103%	114%	–	82.3%
C[C@@H]1CC[C@@H]2[C@@H]1[C@H](OC(=O)c1ccc3ccccc3c1)[C@]1(C3CCCCC3)C[C@@H](OC(=O)CO)[C@@]2(C)O1	–	18.5%	75.4%	71.1%	73.6%	14.6%	–	0.366% (active)	72.1%	65.1%	20.5%	28.3%	51.3%	54.2%	89.4%	-32.1% (active)	55.5%
Cc1nc2ccc(C(=O)NCc3cc(C(=O)O)c(C)o3)cc2nc1C	108%	96.6%	80.2%	106%	101%	106%	–	96.1%	96.2%	99.3%	101%	95.5%	98%	92.3%	99.7%	96.8%	–
CCCCCCN(CCCCCC)CC(O)c1cccc2ccc(Cl)cc12 (stereo not given)	31.2%	93.8%	–	40.8%	63.2%	66.9%	–	99.2%	69.9%	35.7%	56.5%	16.7%	13.1%	44.5%	69.3%	61.2%	–
O=C(NCc1cccnc1)c1cc(-c2csc3c(=O)cc(N4CCOCC4)oc23)cc2c1OCCO2	9.21% (active)	38%	8.37% (active)	7.23% (active)	34.7%	89.3%	–	54.3%	32.9%	46.9%	8.29% (active)	45.2%	41.8%	48.9%	–	8.92% (active)	50.3%
COc1cccc(-c2nc3sccn3c2-c2ccnc(NCCNS(=O)(=O)c3c(Cl)cccc3Cl)c2)c1	–	39%	89.5%	57.2%	70.8%	36.6%	6.81% (active)	30.4%	50.4%	74.1%	58.4%	48.8%	99.4%	46.7%	90.9%	87.8%	59.7%
C/C(=N\NC(=O)Cn1c(-c2ccc(S(C)(=O)=O)cc2)nc2cc(Cl)ccc21)c1ccc(Cl)cc1	76.4%	–	81.3%	70.6%	79.7%	86.7%	–	92.3%	79.1%	92.2%	62%	80.5%	103%	76.4%	91.2%	80.7%	65.9%
CS(=O)(=O)c1ccc(-c2[nH]c3ccc(F)cc3c2/C=N/NC(N)=S)cc1	12%	20.8%	13.4%	29%	11.8%	11.1%	–	39.3%	-16.3% (active)	21.3%	19.3%	8.16% (active)	24.3%	18.5%	–	28%	50%
C=C(C)[C@@H]1CC[C@]2(C(=O)NCC(=O)O)CC[C@]3(C)[C@H](CC[C@@H]4[C@@]5(C)Cc6c([nH]c7ccccc67)C(C)(C)[C@@H]5CC[C@]43C)[C@@H]12	79.8%	–	75.1%	83.3%	90.5%	95.4%	–	65.7%	87.1%	85%	81.4%	77.4%	98.4%	88.1%	107%	56.9%	75.9%
C=C1C(=O)O[C@H]2[C@H]1CC/C(COC(=O)NCc1ccc(Cn3c(=O)sn(CCCCl)c3=O)cc1)=C\CC[C@@]1(C)O[C@@H]21	-30.1% (active)	43.7%	91.9%	-36.3% (active)	-87.9% (active)	104%	–	51.8%	26.8%	-51.9% (active)	5.59% (active)	-63.6% (active)	91.4%	77.7%	–	88.2%	15.2%
CS(=O)(=O)c1ccc(-c2nc3cc(Cl)ccc3n2CC(=O)N/N=C/c2ccc(Cl)cc2)cc1	–	–	65.8%	55.6%	46.5%	92.8%	–	41.8%	73.7%	75%	37.4%	42.1%	73.5%	41%	77.4%	19.2%	60.1%
CC(C)n1nc(C#Cc2cccc3cc(-c4cccc(C(F)(F)F)c4)ncc23)c2c(N)ncnc21	57.1%	41.1%	91%	72%	91.2%	82%	–	97.7%	67.3%	71.8%	75.7%	31.4%	98.1%	60.9%	86.1%	65.2%	–

Compound	growth (RPMI-8226 leukemia)	growth (OVCAR-8 ovarian)	growth (SK-OV-3 ovarian)	growth (IGROV1 ovarian)	growth (OVCAR-3 ovarian)	growth (NCI/ADR-RES ovarian)	growth (T-47D breast)	growth (BT-549 breast)	growth (MDA-MB-435 melanoma)	growth (SW-620 colon)	growth (MCF7 breast)	growth (HCT-116 colon)	growth (HCC-2998 colon)	growth (KM12 colon)	growth (OVCAR-5 ovarian)	growth (HS 578T breast)	growth (OVCAR-4 ovarian)
C=C1C(=O)O[C@H]2[C@H]1CC/C(Cn1cc(CNCCc3c[nH]c4ccc(Cl)cc34)nn1)=C\CC[C@@]1(C)O[C@@H]21	–	59.6%	72.6%	2.11% (active)	11.9%	102%	–	74.7%	68%	2.69% (active)	42.9%	11.2%	103%	82.9%	83.5%	83.4%	41.7%
Cn1cc(Nc2nccc(-c3ccc(N4CCCC4)c(C#N)c3)n2)cn1	27.1%	–	18.4%	25.3%	32.1%	42.2%	–	37.7%	0.731% (active)	14.2%	27.3%	11.5%	59.8%	31.6%	88%	32.5%	53.7%
CCCCCCCCc1cc[n+](CC(=O)c2ccc(Br)cc2)cc1	–	-65.8% (active)	22%	1.68% (active)	-44.1% (active)	93.3%	-16.6% (active)	77.8%	-15.1% (active)	-33.7% (active)	-74% (active)	-43.1% (active)	-67.4% (active)	-56.8% (active)	51.9%	-29.2% (active)	18.8%
COc1ccc(Nc2ncc(Br)c(NCCCNC(=O)C3CCC3)n2)cc1	–	–	10.6%	14.5%	31.6%	47.4%	–	-33.9% (active)	53.8%	29.1%	41.1%	5.88% (active)	42.4%	15.2%	31.1%	-15.7% (active)	-0.243% (active)
C=C1C(=O)O[C@H]2[C@H]1CC/C(Cn1cc(CNCCc3c[nH]c4ccccc34)nn1)=C\CC[C@@]1(C)O[C@@H]21	–	92.5%	80.9%	68.8%	69.4%	99.9%	–	90.6%	97%	46.1%	90.2%	64.8%	97.1%	98%	88.8%	92.4%	–
CNC(=O)c1c(NC(=O)c2ccc(C(C)(C)C)cc2)sc2c1CCC(=O)C2	-20.6% (active)	–	0.618% (active)	4.71% (active)	-21.4% (active)	8.75% (active)	-23.5% (active)	1.12% (active)	-9.83% (active)	-62.3% (active)	8.99% (active)	0.171% (active)	23.3%	-7.97% (active)	9.12% (active)	24.2%	-66.4% (active)
COc1ccc(-n2ncn(CCCCCCn3cnn(-c4ccc(OC)cc4)c3=O)c2=O)cc1	78.3%	–	99.5%	90.6%	98.4%	89%	–	101%	102%	95.2%	92.7%	94.5%	110%	97%	101%	93.9%	84.5%
NC(=O)c1c(NC(=O)c2ccccn2)sc2c1CCC(=O)C2	1.88% (active)	14.2%	95.6%	29.9%	7.94% (active)	17.6%	5.3% (active)	5.57% (active)	21.3%	14.7%	39.1%	9.08% (active)	81%	6.82% (active)	–	25.1%	-7.1% (active)
COc1cc(/C=C/C(=O)c2ccc(Nc3nc(Nc4ccccc4)nc(Nc4ccc(Cl)cc4)n3)cc2)cc(OC)c1OC	-4.87% (active)	41.1%	79.5%	54.8%	48%	21.8%	28.3%	50.9%	58.8%	56.2%	7.84% (active)	0.251% (active)	–	46.9%	55.1%	–	–
Cc1nn(Cc2ccccc2)cc1C(=O)Nc1sc2c(c1C(N)=O)CCC(=O)C2	-6.08% (active)	–	116%	33.5%	9.48% (active)	72%	10.5%	10.4%	16.7%	13.4%	13.6%	6.74% (active)	80.6%	13.5%	73.8%	28.8%	-7.95% (active)
COC1(CC[C@@H](C)COC2OC(CO)C(O)C(O)C2O)O[C@H]2C[C@H]3[C@@H]4CC=C5C[C@@H](OC6OC(CO)C(OC7OC(C)C(O)C(O)C7O)C(O)C6OC6OC(C)C(O)C(O)C6O)CC[C@]5(C)[C@H]4CC[C@]3(C)[C@H]2[C@@H]1C (stereo not given in full)	-56.3% (active)	–	-71.8% (active)	-78.6% (active)	-73.6% (active)	-75.6% (active)	-4.7% (active)	-84.2% (active)	-61.3% (active)	-96.4% (active)	-85.5% (active)	-86.1% (active)	–	-82.2% (active)	-86.6% (active)	–	-64.7% (active)
CCn1nc(C#Cc2c(C)ccc3c(Nc4ccc(Cl)cc4)nccc23)c2c(N)ncnc21	2.72% (active)	7.01% (active)	-3.61% (active)	12.5%	7% (active)	11.6%	–	10.5%	-26.3% (active)	25%	6.61% (active)	6.73% (active)	31.6%	14.2%	25.1%	0.71% (active)	–
Cc1cc(N(CCCNc2ccnc3cc(Cl)ccc23)Cc2ccccn2)nc(N2CCCC2)n1	48.9%	73.4%	102%	87.5%	88%	76.7%	–	91.7%	86.7%	70.5%	56.9%	50.3%	89.2%	82.8%	87.6%	88.9%	–
CN(C)c1ccc(/C=N/NC(=O)COc2cc(=O)n(C)c3ccccc23)cc1	–	103%	112%	87%	112%	108%	97.6%	108%	101%	104%	89.4%	101%	116%	109%	94.2%	120%	113%
CC[C@@H](C[C@H](CCO)c1ccccc1)c1cc2ccccc2o1	90.8%	91%	93.9%	97.8%	95.7%	93.1%	–	97.7%	102%	89.6%	117%	76.6%	109%	88.7%	–	93%	85.3%
